According to PubChem BioAssay AID1508600 (Functional Genomics Laboratory (NCATS/FGL), 2020):
About 3,700 (7%) of roughly 53,000 sequences were called active. The full list was thinned out, with actives kept by preference. Values without a mark were called inactive.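 How the source made its calls: active means gene knockdowns whose robust z-score for IL-1 alpha signal is at least 2 or at most -2, so actives lie on both sides; inactive means the rest.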

experiment: Components of the Cytosolic LPS Sensing Pathway: Gene Identification via Genome-wide siRNA Screen; settings: RAW264.7 macrophages, IL-1a HTRF, actives lie on both sides, screened at 100 nM (by protocol), cells primed 5 h with Pam3CSK4 first;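 further: robust z of the log signal after scaling to non-targeting control siRNA wells of the plate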
Outline: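 Knockdown: 100 nM siRNA, 48h, RAW264.7. Stimulation: Pam3CSK4 5 h, then LipidA via TransIT-TKO 24 h. Output: supernatant IL-1a HTRF, negative-control-normalized, log robust z-score; viability by CellTiter-Glo.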

Row | Sequence | z-score
1 | GCUGCACGAUCGGAAUGGUTT against Ssh1 | -0.678
2 | GCCAAUAAUUGUCACACAUTT against Adgrg3 | 1.94
3 | GGGCAUCAAGUGUAAAAAATT against Med7 | -0.384
4 | CCUACUUUGGACUCUUUCATT against Tnfsf12 | -2.25 (active)
5 | GGAUAGCUGCCAACACUACTT against Baiap2l2 | -0.689
6 | GGUUCUUCAGGCCACUGAUTT against Dnaaf2 | 0.982
7 | GGUCCUGUUAAACUGAAAGTT against Fkbp1a | -1.45
8 | GGAUAAGAGGGUGAAGUCATT against Cdyl2 | -1.06
9 | GGCCAGGAGAAGAAGAUACTT against Tet2 | -0.261
10 | GGACCUUCCAGCAAGAUUUTT against Rnf13 | 0.28
11 | GGAAGAAACUGAGAAACUGTT against Fam205c | 0.48
12 | GGCUGUCCUUUUCCUCUUATT against Yipf6 | 1.49
13 | GGCAUCUAGGAGAACCUCATT against Insig2 | -1.01
14 | GGUACCUGAGGUAGAAAAGTT against Pnma3 | -2.5 (active)
15 | GCACCUUUGAAUGUGAAGUTT against Ccl2 | -0.408
16 | GGCACUCCUCUUUGUUUUCTT against Olfr414 | -1.82
17 | CCCAGGGAGAAUUGACUUGTT against Sertad1 | 0.0114
18 | GGAUUUCAAGGGAAUUUGATT against Wbp4 | -0.271
19 | GGUGUUUUCUGUGCUGUGATT against Klhdc3 | -1.55
20 | GGAGAUUGUGAGAGCCAUGTT against Kcnab3 | -0.753
21 | GGACAAGAACUUAGUGAUGTT against Emc9 | 0.522
22 | CCUCACGGCCUUAUAUCUCTT against Fmod | -1.8

Row | Sequence | z-score
23 | GGACAAGGAGGAUUUCUUCTT against Nprl2 | -0.226
24 | GGACUUUGUGAAGGACUCUTT against Gatd1 | -2.56 (active)
25 | CCCAUAGCUAAUGAACCAATT against Sntg2 | -0.604
26 | GCUAAUACGAUUUACUUUGTT against Cntn6 | 0.586
27 | GGCAUUCAGAAAUCCAGUATT against Zdhhc2 | -0.942
28 | GCACCUCUCUACAUUACUGTT against Igflr1 | -0.0949
29 | GGUGGUAUCACCUCUAUCATT against Cfap52 | -2.49 (active)
30 | GGAUAACGUAAUGAAGAUCTT against Fgfr1 | -0.866
31 | GGAACAGAUAACAUUAUGGTT against Cpeb3 | 2.79 (active)
32 | CCUCUAGAUAGUGUUAGAGTT against Smarcd1 | -2.19 (active)
33 | GCAAAAAGGCAGUAUUCUATT against Atp23 | 0.449
34 | GGCCUGUCCAAAGAAGUGATT against E2f3 | 2.2 (active)
35 | CGGAAUGCCAAAGAUGUGGTT against Sult1d1 | -0.872
36 | GGUAGGAAGCUAGAGAAAUTT against Synj2 | 0.139
37 | GCAUGGACAAAUGUCCCUGTT against Lce1f | -0.24
38 | GGGAAUAUUUGGAUAACUUTT against Pak7 | 4.24 (active)
39 | GGAAGACCCUAAUCUAGUCTT against Cox5b | 2.1 (active)
40 | GGCUCUAAUGUAAUGAAUCTT against Fgf10 | 0.259
41 | GGAUCUUCAAUUCGUUGGUTT against Cachd1 | 2.75 (active)
42 | GGAGCUGUGAGCAUUACUGTT against Cenpm | -1.89
43 | GGGACUAUAAGGAACCAGGTT against Fmo3 | -0.35
44 | GGGAGUUCAACUUGAUGUATT against Irf6 | -1.45

Row | Sequence | z-score
45 | CCAUUUUUCCUACGUGGGUTT against Zfand2a | 0.449
46 | CCUUGUUCAAAAAGAUGGCTT against Serpina1f | -2.08 (active)
47 | GGAAUUGAAACCUGAUGUUTT against Srfbp1 | 0.239
48 | GCCUUGCCCUGACUAUGUUTT against Paqr3 | 0.0997
49 | GCGAUUAAGUCUGAAUUGUTT against Cd93 | 0.425
50 | GGGUUGUUUGCUGGUUUGUTT against Tmbim4 | 0.885
51 | GGUCUUAAUCUCAGGAUGATT against Car5a | -0.294
52 | GGCUCCAUCAAGAAAAGUUTT against Usp21 | 0.681
53 | GGAGAAGAUUCCAGAAGCCTT against Tcf15 | -1.42
54 | GGAUGUACAAUAAUUGGGATT against Pramel39 | 1.45
55 | GGGCAAUUUGGACUGUUUUTT against Jam3 | -0.973
56 | GCUUCGCUCGCAUUCUUAUTT against Rsrc1 | -0.299
57 | GCUGCAUAGACUCAUGGUUTT against Znrf1 | -0.408
58 | GGACAAAUGAACAUGCUGATT against Edn2 | -2.26 (active)
59 | GGAUCUACGCAAGCAAGCATT against Oxnad1 | 2.12 (active)
60 | GGUCAUGGAUCAGAAAGAATT against Hnrnpd | 0.297
61 | GGAAGAAGGUACAUUUCAGTT against Ankrd42 | 0.362
62 | GGUGCUUCCAGAAUCUUUATT against Epha5 | 0.517
63 | GCUGGUUACUCCCAAGACGTT against Dlgap2 | 2.18 (active)
64 | CCCACAAGUUUCAUCUGACTT against Aknaos | -0.164
65 | CGGAUGCGACAAAAAUCACTT against Il4 | 1.77
66 | GGACUUUAAAUGCAAUAUCTT against Trps1 | -0.567

Row | Sequence | z-score
67 | GCCUUGUUACAAAUAGUCGTT against Tcf12 | 0.266
68 | GGAUGGAGAGAUAAGAAAATT against Lmntd1 | -0.572
69 | GCUUGGAAGACAUUGACCCTT against Brsk2 | -0.996
70 | GGAGAACAUCAAGAACAAUTT against Ap2m1 | 2.08 (active)
71 | GGAAAACUACCUCUUUUGATT against Cbll1 | 1.4
72 | GGAAGAGAAGUUGUCCAAATT against Creld1 | 0.477
73 | GGAGAAAAACUGAGCAGCCTT against Chst12 | -1.72
74 | GCCACUCCUAUGAGUGUUATT against Cdk18 | 0.236
75 | GGCGGAAAUCUUGAGCAAATT against Slc28a2 | 4.39 (active)
76 | GGGCGGAGCAUUUUUCUUGTT against Ube2d2b | 0.483
77 | GGACCUGUAUUCUCAGGGATT against Lce1a2 | -0.251
78 | GGUCCAAUUACUGAAGGUUTT against Spaca7 | 2.09 (active)
79 | CGGAAGCCUCCACAAAUAATT against Apba1 | 0.0959
80 | GGUGAAGUCACUAAUCUUUTT against Prpf19 | 1.12
81 | CCCGCAACAAUAAACCUGATT against Yif1b | -1.36
82 | AGACUCGUACACGCAGGAATT against Ggn | 0.882
83 | GGAGUUUAUGAAAUUCAACTT against Fcgrt | 1.34
84 | CCUUUUUUAUAUCCACUCATT against Bahcc1 | 1.22
85 | GGGAUCAGGCCAUUUCCAUTT against Vav2 | 2.26 (active)
86 | CCCACCAGUAAGGAGUUCATT against Dido1 | -0.177
87 | CGAGGGAUAAGAGUCUACGTT against Ubxn11 | 1.45
88 | GGAUCCUGAAAUCAAAACUTT against Mbl1 | -0.316

Row | Sequence | z-score
89 | GGCUCAGGCAUUGUAACCATT against Dnm3 | -0.177
90 | GGCUCUGAACAGCAUUGACTT against Mdfi | -0.521
91 | AGUGGGCUUCAAAUUUCCATT against Aym1 | -0.551
92 | GGAGAAGCAAACUGCACCUTT against Cacng6 | 1.08
93 | GGUGAACUUGUGUCUCACUTT against Tango2 | 0.0582
94 | GGGCCAACUCAAAACAAAATT against Wdr37 | -0.74
95 | GGCUUCUGUUUUUAUUUGUTT against Zbtb7c | 1.07
96 | CGAACUUGUACAGAAGAAUTT against Slfn3 | -0.311
97 | GGAUGCUAUAAAGAAUGCCTT against Prpf39 | -1.19
98 | GGCCUGAAGGGAAAGAUUUTT against Rbbp4 | -0.721
99 | GGAACUCACACAGAACCAATT against Bloc1s6 | 6.84 (active)
100 | GGCAGAAUGGGAAAUGUAUTT against Htr7 | -0.841
101 | GCAUGGACAGUUAUGUAUATT against Slc5a6 | -0.207
102 | GGAUAUUAACUAUGGGUUUTT against Tlr2 | 0.605
103 | GGAGUCUUCUCAAUUUGACTT against Olfr1105 | -0.617
104 | GGGUGUAGUCCUGAAAGUATT against Arpc5l | 2.45 (active)
105 | GGAAAACCCAGGUCAGAAUTT against Serpina9 | -1.07
106 | CGACCUGCUCUCAUAGCUUTT against Sycn | -0.702
107 | GGCUGUCACUUUAUAGGCATT against Wrnip1 | -0.862
108 | GGAUUAAAUGGUGGUGGAGTT against Dnajb6 | -1.1
